In PubChem BioAssay AID602399 (Sanford-Burnham Center for Chemical Genomics, 2012):
The whole screen tested about 360,000 compounds, of which about 2,800 (0.78%) were called active. The sample holds actives, similar compounds and a random draw of the others, so the mix is not that of the screen. No stated cut-off is given here; in the data, active means inhibition above about 26%; inactive means the rest.

These compounds were tested on Nicotinate-nucleotide adenylyltransferase NadD (Staphylococcus aureus N315) (assay: inhibitors of S. aureus NadD, primary screen, biochemical, colorimetric, uHTS (AID 602399)). Conditions: purified NadD enzyme, colorimetric absorbance read-out; at 20 µM; active compounds read high.

Structure (SMILES) | inhibition
Cc1ccc2nc(SCC(=O)N3CC(C)OC(C)C3)nc(=O)n2c1 (stereo not given) | -2.71% (inactive)
COc1ccc(N2CCN(c3ccc([N+](=O)[O-])nc3)CC2)cc1 | 1.06% (inactive)
C#CCOCCOCCOCCNc1nc(N2CCOCC2)nc(N2CCN(C(=O)[C@H](Cc3ccc(O)cc3)n3cc(CCO)nn3)CC2)n1 | -4.41% (inactive)
COC(=O)[C@@]1(Cc2ccc(OC)cc2)[C@H]2c3cc(C(=O)N4CCCC4)n(Cc4ccc(OC(F)(F)F)cc4)c3C[C@H]2CN1C(=O)c1ccccc1 | 15.7% (inactive)
O=C(c1ccccc1)N1CCN(C(=O)c2cc3nc(-c4ccccc4)cc(C(F)(F)F)n3n2)CC1 | 2.29% (inactive)
CC(C)NC(=O)NC(=O)COC(=O)c1ccc(NC(=O)CC#N)cc1 | 0.78% (inactive)
c1ccc(-c2nccc(-c3ccc(-n4cnc5ccccc54)cc3)n2)nc1 | 65.6% (active)
CC1=CC(=O)C=CC1(C)C(Cl)(Cl)Cl (stereo not given) | 4.28% (inactive)
COc1ccccc1-n1c(=S)[nH]c2c(sc(=S)n2-c2ccc(C)cc2C)c1=O | 26.4% (active)
C[C@H]1CC[C@]2(O[C@@H](CCO)C[C@@H](O)[C@@H]2O)O1 | 0.758% (inactive)
Cc1nc(N2CCN(c3ccccn3)CC2)c2c(C)c(C(=O)Nc3ccc(F)c(Cl)c3)sc2n1 | 29.5% (active)
Oc1ccccc1C1=NN(c2ccccc2)C(c2ccccc2)C1 (stereo not given) | -11.2% (inactive)
COc1cccc(C(O)c2nc(-c3ccc(C)c(C)c3)cs2)c1 (stereo not given) | -4.75% (inactive)
Cc1ccc(Cn2cc(CN3CC(N4CCN(C)CC4)CS3(=O)=O)nn2)cc1 (stereo not given) | -10.5% (inactive)
COC(=O)c1ccc(-n2cnc3ccccc32)nc1 | -5.95% (inactive)
CC(C)C(c1nnnn1C1CCCC1)N1CCN(c2ccccc2F)CC1 (stereo not given) | -3.03% (inactive)
COC(=O)c1ccc(C(=O)OC)c(NC(=S)N2CCN(c3ccc(F)cc3)CC2)c1 | -1.25% (inactive)
Cc1ccc(S(=O)(=O)N(C)C)cc1NC(=O)C1Cc2ccccc2CN1C(=O)c1ccco1 (stereo not given) | 2.17% (inactive)
CC(=O)c1c(C)n([O-])c2ccccc2[n+]1=O | 4.16% (inactive)
NC(=O)c1ccc(NC(=O)COC(=O)c2c3c(nc4ccccc24)/C(=C\c2ccc4c(c2)OCO4)CCC3)cc1 | 55.2% (active)
O=C(CSc1nnc(-c2cnccn2)n1Cc1ccco1)c1ccc(Cl)c(Cl)c1 | 10.3% (inactive)
COc1ccc(Cc2nnc(NC(=O)Cc3cccs3)s2)cc1 | 32.5% (active)

Structure (SMILES) | inhibition
C=CC(=O)Nc1ccc(Nc2ccnc(Nc3ccc(N4CCN(C)CC4)cc3)n2)cc1 | 42.6% (active)
COC(=O)c1ccc(/C=N/OCC(=O)Nc2cc(F)ccc2F)cc1 | -3.44% (inactive)
Cc1c(C(=O)OCC(=O)N(CCC#N)c2ccccc2)oc2c1ccc1ccccc12 | -4.25% (inactive)
Cc1c2cnn(-c3ccccc3)c(=O)c2c(C)n1CCCC(=O)N1CCN(C)CC1 | 4.17% (inactive)
c1ccc2c(c1)OC1OC2Oc2ccccc21 | -4.86% (inactive)
COc1ccc(C)cc1NC(=O)c1cc(-c2ccccc2)nc2c1cnn2C(C)C | -10.2% (inactive)
C(=C\c1ccccc1)/CSc1nnc(-c2cccnc2)n1Cc1ccco1 | 14.6% (inactive)
CC(C)c1nnc(NC(=O)CCC(=O)N2CCN(c3cccc(Cl)c3)CC2)s1 | 1.72% (inactive)
CCOc1ccc(C(=O)NC2CCN(C(=O)Nc3ccccc3OC)CC2)cc1 | 2.23% (inactive)
CCn1c(=O)cc(SCC(=O)NCc2ccc3c(c2)OCO3)c2ccccc21 | 1.73% (inactive)
CN(C)/C=C(\C#N)C(=O)c1cccnc1Oc1cccc(F)c1 | -0.906% (inactive)
Cc1cc(C)c2nc(-c3cccnc3)cc(C(=O)Nc3ccc(S(=O)(=O)Nc4onc(C)c4C)cc3)c2c1 | 42.3% (active)
CC/C(=N\O)C(C)(C)/[N+]([O-])=C/c1ccc(Br)cc1 | -4.93% (inactive)
CCCn1c(C2CCCN2c2nc(-c3ccc(C)cc3)cs2)nc2cc(Cl)c(N3CCCCC3)cc21 (stereo not given) | 7.02% (inactive)
CCOC(=O)c1ccc(NC(=O)c2c(N)n(C)c(=O)[nH]c2=O)cc1 | -3.34% (inactive)
COc1cccc(N(CC(=O)NC2CCCCCC2)S(=O)(=O)c2ccccc2)c1 | -2.69% (inactive)
COc1ccc([N+](=O)[O-])cc1NCC(=O)c1ccc(C)cc1 | 7.38% (inactive)
O=C(N/N=C/c1ccccn1)c1cccc(NC(=O)c2ccc(Cl)cc2)c1 | 6.47% (inactive)
OC(c1ccc(F)cc1)c1ncc(-c2cccc(C(F)(F)F)c2)[nH]1 (stereo not given) | 0.456% (inactive)
Cc1nn(-c2ccccc2)c(C)c1/C=N/NC(=O)CSc1nc2ccccc2c(=O)n1-c1ccccc1 | 30.2% (active)
COC(=O)c1ccc(C2NC(=O)NC(C)=C2C(=O)N(C)C)cc1 (stereo not given) | -2.37% (inactive)
C/C=C(/C)C(=O)OC1Cc2c(ccc3ccc(=O)oc23)OC1(C)C (stereo not given) | -4.64% (inactive)

Structure (SMILES) | inhibition
CN1CCN(CC#CCC2(O)c3ccccc3-c3ccccc32)CC1 | -2.12% (inactive)
CC(C)(C)NC(=O)C(c1ccncc1)N(C(=O)CNC(=O)c1ccco1)c1ccc2c(c1)OCO2 (stereo not given) | -2.29% (inactive)
S=c1[nH]nc(-c2cc(-c3ccccc3)n[nH]2)n1/N=C/c1c2ccccc2cc2ccccc12 | 49.4% (active)
Cc1ccc(NC(=O)COc2ccc(-n3ccnc3)cc2)cc1Cl | -3.03% (inactive)
COC(=O)c1ccc2nc(-c3ccccc3)c(Cc3ccc(OC)cc3C)n2c1 | 10.9% (inactive)
O=c1[nH]c(CCl)nc2cc(-c3ccc(Cl)cc3)sc12 | 1.98% (inactive)
COc1ccc(CN2CCn3ncc(C(=O)Nc4ccc(Cl)cc4Cl)c3C2=O)cc1 | -3.68% (inactive)
CNC(=S)NNC(=O)c1oc2nc(-c3ccccc3)cc(-c3ccco3)c2c1N | 11.9% (inactive)
COc1ccc(C2CC(c3ccccc3)=NN2C(=O)CSc2nccc(=O)[nH]2)cc1 (stereo not given) | 9.94% (inactive)
CCc1ccc(OCC(=O)NCC(c2ccc(Cl)cc2)N2CCCCC2)cc1 (stereo not given) | -9.2% (inactive)
CCC(C)OC(=O)C(C)Oc1ccc(-c2ccccc2)cc1 (stereo not given) | 2.06% (inactive)
C[C@H]1CN([C@@H](C)CO)C(=O)c2cc(-c3ccccc3F)cnc2O[C@H]1CN(C)C(=O)C1CCOCC1 | -1.92% (inactive)
CCCCCCCC1(C)NC(=O)N(CC(=O)Nc2cc(C)on2)C1=O (stereo not given) | -7.34% (inactive)
CCCCC(=O)Nc1c2c(nn1-c1ccc([N+](=O)[O-])cc1)CS(=O)(=O)C2 | -6.61% (inactive)
O=C(O)CC/C(=C\c1cc2c(cc1Br)OCO2)c1nc2ccccc2s1 | 7.94% (inactive)
COc1ccc(N=Nc2ccc(O)c(P(=O)(c3ccccc3)c3ccccc3)c2)cc1 | 30.9% (active)
Cc1cc(N2C(=O)C(O)=C(C(=O)c3ccc(C)o3)C2c2ccc(OCc3ccccc3)cc2)no1 (stereo not given) | 58.6% (active)
COc1ccc(Cl)cc1S(=O)(=O)N1CCC(O)(c2ccc(Cl)cc2)CC1 | -4.67% (inactive)
O=C(CSc1ncn[nH]1)Nc1nc(-c2cccc([N+](=O)[O-])c2)cs1 | -5.15% (inactive)
N#CC1=C(SCc2ccc(C#N)cc2)N=C(N)C(c2nc(-c3ccccc3)cs2)C12CCCCC2 (stereo not given) | 39.1% (active)
CCOc1ccc(S(=O)(=O)N(CC(=O)NCC(F)(F)F)Cc2ccco2)cc1 | -2.92% (inactive)
CCOc1cc(/C=N/NC(=O)c2c(C)nc3ccc(Cl)cn23)ccc1O | -0.152% (inactive)

Structure (SMILES) | inhibition
COc1ccc(/C(=N\O)c2nccc3cc(OC)c(OC)cc23)cc1OC | -0.658% (inactive)
COC(=O)c1ccccc1NC(=O)C1CCN(C(=O)N2CCOc3ccccc32)CC1 | -4.87% (inactive)
CC(C)C[C@H]1CNC(=O)C(=O)N1C[C@H]1CCCN1C[C@H](Cc1ccc(O)cc1)N1C[C@H](CC(C)C)N(CC2CCCCCC2)C(=O)C1=O | 23.7% (inactive)
CCOC(=O)c1cn(CC)c2cc(F)c(F)cc2c1=O | -0.618% (inactive)
Cc1cc(C)c(-c2csc(NC(=O)CCCc3nc4ccccc4c(=O)[nH]3)n2)c(C)c1 | 21.6% (inactive)
Cc1cc(N=Nc2ccc3ccccc3c2)ccc1O | -20.6% (inactive)
Cc1ccc(NS(=O)(=O)c2cc3c(cc2Br)NC(=O)CO3)cc1C | -3.42% (inactive)
NNc1cccc(C=Cc2ccccc2)cc1=O | 33.2% (active)
Clc1cccc(-c2nc3nc4ccccc4nc3n2Cc2ccco2)c1 | -0.737% (inactive)
COc1ccc(NC(=O)/C(C#N)=C\c2cc(OC)c(OCc3ccc(C(=O)O)cc3)cc2Br)cc1 | 30.5% (active)
CCOC(=O)CC1COCCN1C(=O)c1cc(COc2ccc(F)c(F)c2)on1 (stereo not given) | -4.39% (inactive)
C/C(=N\NC(=O)CSc1nc2ccccc2c(=O)n1-c1ccccc1C)c1cccs1 | 2.02% (inactive)
FC(F)(F)C1CCCN(c2nsc3ccccc23)C1 (stereo not given) | 34.7% (active)
COC(=O)CSc1nc2c(c(C3CC=CCC3)c1C#N)CCC2 (stereo not given) | -1.38% (inactive)
Nc1nc2n(n1)C(c1ccco1)CC(c1ccc(Cl)c(Cl)c1)N2 (stereo not given) | 47.1% (active)
Cc1noc(C)c1S(=O)(=O)Nc1ccc(C(=O)N2CCN(c3ccc(F)cc3)CC2)cc1 | 10.7% (inactive)
COc1cc(CNC2CCCC2)c(Br)cc1OCc1ccccc1 | -2.14% (inactive)
O=C(CSc1nc(C2CC2)nc2ccccc12)Nc1cccc(O)c1 | 4.64% (inactive)
CCCCCCc1cc2cc(-c3nnc(-c4ccccc4)o3)c(=O)oc2cc1O | 87.5% (active)
